# Assays:
# Experiment in all cases: DAPPL (digital affinity profiling via proximity ligation, sequencing); 10 mM Tris-HCl pH 7.5, 50 mM NaCl, 1 mM DTT, 4% glycerol, room temperature, 30 min; GST-TFs on glutathione beads, 16-mer random dsDNA library, 0.1% formaldehyde crosslink after washing; high values mean tight binding
# [1] = target: T1, FEV (Homo sapiens, UniProt Q99581 1-238); conditions: protein: recombinant; tags: N-terminal GST; dsDNA, one strand shown
# T1 sequence: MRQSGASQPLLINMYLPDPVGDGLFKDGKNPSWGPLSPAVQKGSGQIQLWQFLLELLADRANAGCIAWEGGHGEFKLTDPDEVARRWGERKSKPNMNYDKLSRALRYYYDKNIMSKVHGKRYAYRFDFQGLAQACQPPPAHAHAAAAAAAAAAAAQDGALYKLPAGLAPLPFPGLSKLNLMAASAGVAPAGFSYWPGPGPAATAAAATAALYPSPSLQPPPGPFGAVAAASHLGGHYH
# Outline: (§1)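 Each value of binding signal is a hexamer's read frequency for a factor divided by the same hexamer's frequency in the tag-only sample. Barcoded, bead-captured GST fusions of human transcription factors made in yeast were pooled with that sample and incubated with 200 nmole of a random double-stranded 16-mer DNA library in Tris/NaCl/DTT/glycerol buffer at room temperature for 30 min. Washing, 0.1% formaldehyde crosslinking, proximity ligation, PCR and Illumina NextSeq500 sequencing followed.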
# [2] = target: ETV5 (Homo sapiens, UniProt P41161 1-510); conditions: protein: recombinant; tags: N-terminal GST; dsDNA, one strand shown
# Outline: as §1
# [3] = target: HSF1 (Homo sapiens, UniProt Q00613 1-529); conditions: protein: recombinant; tags: N-terminal GST; chain copies: 3; dsDNA, one strand shown
# Outline: as §1
# [4] = target: T2, SPIC (Homo sapiens, UniProt Q8N5J4 1-248); conditions: protein: recombinant; tags: N-terminal GST; dsDNA, one strand shown
# T2 sequence: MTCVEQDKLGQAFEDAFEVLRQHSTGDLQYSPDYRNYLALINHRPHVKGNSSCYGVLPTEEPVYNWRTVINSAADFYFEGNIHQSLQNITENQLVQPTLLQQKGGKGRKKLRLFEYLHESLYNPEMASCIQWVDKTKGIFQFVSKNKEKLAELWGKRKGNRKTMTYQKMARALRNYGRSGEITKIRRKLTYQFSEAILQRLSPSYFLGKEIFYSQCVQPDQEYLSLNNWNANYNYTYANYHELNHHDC
# Outline: as §1
# [5] = target: ELF4 (Homo sapiens, UniProt Q99607 1-663); conditions: protein: recombinant; tags: N-terminal GST; dsDNA, one strand shown
# Outline: as §1
# [6] = target: T3, ELK4 (Homo sapiens, UniProt P28324-2 1-405); conditions: protein: recombinant; tags: N-terminal GST; dsDNA, one strand shown
# T3 sequence: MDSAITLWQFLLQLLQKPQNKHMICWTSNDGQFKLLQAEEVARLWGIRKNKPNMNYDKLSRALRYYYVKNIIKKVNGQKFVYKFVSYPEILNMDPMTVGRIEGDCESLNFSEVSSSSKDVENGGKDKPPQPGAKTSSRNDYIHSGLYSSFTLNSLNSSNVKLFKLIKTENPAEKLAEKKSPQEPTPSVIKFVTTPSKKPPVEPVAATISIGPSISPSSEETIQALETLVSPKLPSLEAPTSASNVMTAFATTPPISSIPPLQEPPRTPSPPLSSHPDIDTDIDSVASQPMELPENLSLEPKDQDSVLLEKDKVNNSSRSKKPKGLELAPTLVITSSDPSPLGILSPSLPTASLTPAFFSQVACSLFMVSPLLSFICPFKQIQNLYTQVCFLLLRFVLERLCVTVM
# Outline: as §1
# [7] = target: T4, ETV2 (Homo sapiens, UniProt O00321 1-342); conditions: protein: recombinant; tags: N-terminal GST; dsDNA, one strand shown
# T4 sequence: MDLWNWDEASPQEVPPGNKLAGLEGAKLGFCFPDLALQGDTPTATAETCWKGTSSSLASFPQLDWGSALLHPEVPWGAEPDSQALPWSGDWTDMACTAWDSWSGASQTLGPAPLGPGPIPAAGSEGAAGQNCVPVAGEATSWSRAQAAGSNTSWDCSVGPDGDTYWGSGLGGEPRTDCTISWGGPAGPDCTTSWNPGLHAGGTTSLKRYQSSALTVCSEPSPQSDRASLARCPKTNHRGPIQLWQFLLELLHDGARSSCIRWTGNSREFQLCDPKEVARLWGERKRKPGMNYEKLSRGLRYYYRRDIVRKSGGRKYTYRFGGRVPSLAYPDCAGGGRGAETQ
# Outline: as §1
# [8] = target: T5, ELF3 (Homo sapiens, UniProt P78545 1-371); conditions: protein: recombinant; tags: N-terminal GST; dsDNA, one strand shown
# T5 sequence: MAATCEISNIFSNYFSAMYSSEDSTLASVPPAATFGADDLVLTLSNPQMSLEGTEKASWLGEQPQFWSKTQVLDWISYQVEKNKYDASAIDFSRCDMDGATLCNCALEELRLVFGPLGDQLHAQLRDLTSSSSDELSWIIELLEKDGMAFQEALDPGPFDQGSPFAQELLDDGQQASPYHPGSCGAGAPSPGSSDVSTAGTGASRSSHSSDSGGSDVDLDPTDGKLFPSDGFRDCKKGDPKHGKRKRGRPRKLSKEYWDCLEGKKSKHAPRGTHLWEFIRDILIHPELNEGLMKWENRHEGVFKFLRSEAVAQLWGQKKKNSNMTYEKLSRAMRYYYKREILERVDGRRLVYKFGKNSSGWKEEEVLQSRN
# Outline: as §1
# [9] = target: CRX (Homo sapiens, UniProt O43186 1-299); conditions: protein: recombinant; tags: N-terminal GST; dsDNA, one strand shown
# Outline: as §1
# [10] = target: ETV1 (Homo sapiens, UniProt P50549 1-477); conditions: protein: recombinant; tags: N-terminal GST; dsDNA, one strand shown
# Outline: as §1
# [11] = target: T6, ERF (Homo sapiens, UniProt P50548 1-548); conditions: protein: recombinant; tags: N-terminal GST; dsDNA, one strand shown
# T6 sequence: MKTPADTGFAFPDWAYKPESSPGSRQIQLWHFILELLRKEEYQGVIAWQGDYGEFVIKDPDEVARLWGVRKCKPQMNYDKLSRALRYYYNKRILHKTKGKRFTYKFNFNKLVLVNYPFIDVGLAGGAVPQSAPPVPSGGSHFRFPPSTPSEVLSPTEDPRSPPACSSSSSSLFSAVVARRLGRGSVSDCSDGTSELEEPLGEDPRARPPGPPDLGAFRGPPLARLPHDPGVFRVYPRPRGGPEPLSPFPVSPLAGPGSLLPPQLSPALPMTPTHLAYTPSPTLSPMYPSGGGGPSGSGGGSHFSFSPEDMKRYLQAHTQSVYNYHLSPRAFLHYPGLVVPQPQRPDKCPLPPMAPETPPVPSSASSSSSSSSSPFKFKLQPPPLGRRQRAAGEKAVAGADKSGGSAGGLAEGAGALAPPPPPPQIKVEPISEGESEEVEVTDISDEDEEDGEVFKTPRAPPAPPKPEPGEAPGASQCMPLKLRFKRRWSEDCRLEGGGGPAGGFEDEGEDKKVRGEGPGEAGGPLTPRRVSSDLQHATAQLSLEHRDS
# Outline: as §1
# [12] = target: T7, ETV3L (Homo sapiens, UniProt Q6ZN32 1-361); conditions: protein: recombinant; tags: N-terminal GST; dsDNA, one strand shown
# T7 sequence: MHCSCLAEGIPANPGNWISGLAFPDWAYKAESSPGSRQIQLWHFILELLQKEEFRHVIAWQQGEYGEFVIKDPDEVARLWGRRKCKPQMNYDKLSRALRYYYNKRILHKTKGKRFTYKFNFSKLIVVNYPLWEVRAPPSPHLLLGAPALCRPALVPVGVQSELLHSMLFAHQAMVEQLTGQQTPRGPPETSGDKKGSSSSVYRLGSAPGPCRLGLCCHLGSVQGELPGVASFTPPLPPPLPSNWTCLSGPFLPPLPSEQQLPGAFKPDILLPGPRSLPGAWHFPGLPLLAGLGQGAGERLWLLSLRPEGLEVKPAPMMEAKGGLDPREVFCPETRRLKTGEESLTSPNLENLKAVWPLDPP
# Outline: as §1
# [13] = target: T8, ETS2 (Homo sapiens, UniProt P15036 1-469); conditions: protein: recombinant; tags: N-terminal GST; dsDNA, one strand shown
# T8 sequence: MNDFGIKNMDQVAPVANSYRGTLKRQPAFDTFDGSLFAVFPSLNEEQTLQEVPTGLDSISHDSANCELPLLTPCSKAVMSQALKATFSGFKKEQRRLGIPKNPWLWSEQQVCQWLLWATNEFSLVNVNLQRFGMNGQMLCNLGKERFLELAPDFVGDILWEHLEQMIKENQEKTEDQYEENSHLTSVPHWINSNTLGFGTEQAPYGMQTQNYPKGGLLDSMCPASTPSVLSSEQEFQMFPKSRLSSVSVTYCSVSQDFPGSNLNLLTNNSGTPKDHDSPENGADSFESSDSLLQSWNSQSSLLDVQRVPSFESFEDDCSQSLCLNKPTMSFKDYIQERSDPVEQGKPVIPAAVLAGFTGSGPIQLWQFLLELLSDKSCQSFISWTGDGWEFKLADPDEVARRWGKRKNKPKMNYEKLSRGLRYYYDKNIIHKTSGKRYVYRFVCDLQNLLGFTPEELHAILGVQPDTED
# Outline: as §1
# [14] = target: T9, SPDEF (Homo sapiens, UniProt O95238 1-335); conditions: protein: recombinant; tags: N-terminal GST; dsDNA, one strand shown
# T9 sequence: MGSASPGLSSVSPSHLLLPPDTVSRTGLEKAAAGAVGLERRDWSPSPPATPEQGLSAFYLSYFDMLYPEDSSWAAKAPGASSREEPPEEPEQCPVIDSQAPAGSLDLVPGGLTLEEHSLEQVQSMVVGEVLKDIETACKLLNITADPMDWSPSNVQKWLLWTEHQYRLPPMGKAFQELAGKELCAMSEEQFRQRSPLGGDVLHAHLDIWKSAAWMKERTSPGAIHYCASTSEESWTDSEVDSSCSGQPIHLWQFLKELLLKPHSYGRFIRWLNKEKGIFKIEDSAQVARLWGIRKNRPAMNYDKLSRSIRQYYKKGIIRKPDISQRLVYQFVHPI
# Outline: as §1
# [15] = target: T10, ETV7 (Homo sapiens, UniProt Q9Y603 1-341); conditions: protein: recombinant; tags: N-terminal GST; dsDNA, one strand shown
# T10 sequence: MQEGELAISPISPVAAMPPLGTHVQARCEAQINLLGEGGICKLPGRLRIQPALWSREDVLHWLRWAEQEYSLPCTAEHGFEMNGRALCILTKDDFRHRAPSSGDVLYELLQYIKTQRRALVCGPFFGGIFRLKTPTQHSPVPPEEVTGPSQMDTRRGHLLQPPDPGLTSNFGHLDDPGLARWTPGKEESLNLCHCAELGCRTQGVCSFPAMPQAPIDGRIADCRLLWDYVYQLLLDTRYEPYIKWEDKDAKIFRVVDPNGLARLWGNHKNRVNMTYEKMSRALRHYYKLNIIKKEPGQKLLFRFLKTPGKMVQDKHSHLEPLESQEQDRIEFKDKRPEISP
# Outline: as §1
# [16] = target: T11, ELF5 (Homo sapiens, UniProt Q9UKW6-2 1-255); conditions: protein: recombinant; tags: N-terminal GST; dsDNA, one strand shown
# T11 sequence: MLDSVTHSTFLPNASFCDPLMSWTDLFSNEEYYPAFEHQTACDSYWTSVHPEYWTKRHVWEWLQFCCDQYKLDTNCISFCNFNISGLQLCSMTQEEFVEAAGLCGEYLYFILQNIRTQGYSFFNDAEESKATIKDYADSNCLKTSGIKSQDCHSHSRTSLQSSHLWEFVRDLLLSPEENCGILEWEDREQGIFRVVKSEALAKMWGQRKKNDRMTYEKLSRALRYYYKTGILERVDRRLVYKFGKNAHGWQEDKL
# Outline: as §1
# [17] = target: T12, ETV3 (Homo sapiens, UniProt P41162-2 1-143); conditions: protein: recombinant; tags: N-terminal GST; dsDNA, one strand shown
# T12 sequence: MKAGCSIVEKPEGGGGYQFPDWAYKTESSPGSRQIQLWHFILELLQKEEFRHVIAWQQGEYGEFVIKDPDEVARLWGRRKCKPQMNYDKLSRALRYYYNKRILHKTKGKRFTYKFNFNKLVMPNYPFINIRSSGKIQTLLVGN
# Outline: as §1
# [18] = target: ETV6 (Homo sapiens, UniProt P41212 1-452); conditions: protein: recombinant; tags: N-terminal GST; dsDNA, one strand shown
# Outline: as §1
# ETV5, sequence (P41161 whole entry): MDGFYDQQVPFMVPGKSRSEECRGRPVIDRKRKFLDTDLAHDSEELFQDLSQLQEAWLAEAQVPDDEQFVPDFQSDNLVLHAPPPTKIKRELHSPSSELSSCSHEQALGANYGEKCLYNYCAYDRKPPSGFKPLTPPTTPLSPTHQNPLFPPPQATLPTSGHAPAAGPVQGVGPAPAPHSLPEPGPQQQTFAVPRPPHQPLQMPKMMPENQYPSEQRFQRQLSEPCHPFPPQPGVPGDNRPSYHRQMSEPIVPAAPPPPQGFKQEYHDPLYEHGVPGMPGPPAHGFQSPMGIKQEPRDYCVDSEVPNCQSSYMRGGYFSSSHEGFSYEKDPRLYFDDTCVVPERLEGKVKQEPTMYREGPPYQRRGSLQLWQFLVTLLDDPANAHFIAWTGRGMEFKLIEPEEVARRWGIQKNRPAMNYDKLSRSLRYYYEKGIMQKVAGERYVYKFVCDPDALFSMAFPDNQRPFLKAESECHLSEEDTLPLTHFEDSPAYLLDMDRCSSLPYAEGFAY
# ETV1, sequence (P50549 whole entry): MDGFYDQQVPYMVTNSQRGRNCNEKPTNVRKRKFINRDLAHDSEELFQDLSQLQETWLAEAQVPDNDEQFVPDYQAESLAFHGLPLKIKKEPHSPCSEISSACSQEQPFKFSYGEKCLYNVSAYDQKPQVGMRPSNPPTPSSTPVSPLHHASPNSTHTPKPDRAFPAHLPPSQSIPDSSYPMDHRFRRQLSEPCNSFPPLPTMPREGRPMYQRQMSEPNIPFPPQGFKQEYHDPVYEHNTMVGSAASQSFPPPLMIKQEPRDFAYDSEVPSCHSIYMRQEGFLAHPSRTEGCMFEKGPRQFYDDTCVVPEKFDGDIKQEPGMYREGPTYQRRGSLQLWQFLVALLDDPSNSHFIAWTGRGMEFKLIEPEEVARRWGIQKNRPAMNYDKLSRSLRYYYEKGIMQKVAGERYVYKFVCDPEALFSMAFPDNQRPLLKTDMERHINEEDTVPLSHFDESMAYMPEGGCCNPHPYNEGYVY
# HSF1, sequence (Q00613 whole entry): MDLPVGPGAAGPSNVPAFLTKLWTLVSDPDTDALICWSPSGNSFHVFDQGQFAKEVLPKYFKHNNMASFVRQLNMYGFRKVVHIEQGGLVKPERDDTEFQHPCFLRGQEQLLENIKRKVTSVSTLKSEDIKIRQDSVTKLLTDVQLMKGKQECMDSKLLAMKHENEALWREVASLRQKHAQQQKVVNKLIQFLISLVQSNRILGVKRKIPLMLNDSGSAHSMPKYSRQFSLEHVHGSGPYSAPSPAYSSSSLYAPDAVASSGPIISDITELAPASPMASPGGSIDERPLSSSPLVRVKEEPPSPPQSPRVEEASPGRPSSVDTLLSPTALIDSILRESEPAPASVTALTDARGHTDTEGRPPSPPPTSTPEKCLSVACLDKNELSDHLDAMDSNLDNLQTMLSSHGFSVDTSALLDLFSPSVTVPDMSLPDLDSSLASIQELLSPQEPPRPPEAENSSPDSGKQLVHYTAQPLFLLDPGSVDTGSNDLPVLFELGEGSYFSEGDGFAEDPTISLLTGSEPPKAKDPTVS
# ETV6, sequence (P41212 whole entry): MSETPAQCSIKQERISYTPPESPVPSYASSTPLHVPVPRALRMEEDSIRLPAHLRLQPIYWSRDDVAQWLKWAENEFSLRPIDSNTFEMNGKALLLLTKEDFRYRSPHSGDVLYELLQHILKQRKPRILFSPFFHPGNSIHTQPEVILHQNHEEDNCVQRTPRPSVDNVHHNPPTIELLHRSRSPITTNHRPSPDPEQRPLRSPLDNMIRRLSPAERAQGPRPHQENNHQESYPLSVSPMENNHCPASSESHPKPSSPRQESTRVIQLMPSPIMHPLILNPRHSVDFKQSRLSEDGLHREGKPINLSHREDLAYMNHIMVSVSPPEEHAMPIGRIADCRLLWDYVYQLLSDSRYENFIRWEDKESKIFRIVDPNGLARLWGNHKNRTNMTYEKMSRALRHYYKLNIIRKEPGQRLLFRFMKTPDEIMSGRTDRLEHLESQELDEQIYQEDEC
# CRX, sequence (O43186 whole entry): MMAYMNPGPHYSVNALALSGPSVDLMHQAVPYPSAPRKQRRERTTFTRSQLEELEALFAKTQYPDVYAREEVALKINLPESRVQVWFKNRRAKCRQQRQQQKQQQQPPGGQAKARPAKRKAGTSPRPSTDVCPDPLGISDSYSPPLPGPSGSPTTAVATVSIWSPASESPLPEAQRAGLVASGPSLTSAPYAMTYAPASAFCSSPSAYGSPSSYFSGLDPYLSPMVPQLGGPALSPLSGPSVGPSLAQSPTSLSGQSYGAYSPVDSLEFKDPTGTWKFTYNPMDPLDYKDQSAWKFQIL
# ELF4, sequence (Q99607 whole entry): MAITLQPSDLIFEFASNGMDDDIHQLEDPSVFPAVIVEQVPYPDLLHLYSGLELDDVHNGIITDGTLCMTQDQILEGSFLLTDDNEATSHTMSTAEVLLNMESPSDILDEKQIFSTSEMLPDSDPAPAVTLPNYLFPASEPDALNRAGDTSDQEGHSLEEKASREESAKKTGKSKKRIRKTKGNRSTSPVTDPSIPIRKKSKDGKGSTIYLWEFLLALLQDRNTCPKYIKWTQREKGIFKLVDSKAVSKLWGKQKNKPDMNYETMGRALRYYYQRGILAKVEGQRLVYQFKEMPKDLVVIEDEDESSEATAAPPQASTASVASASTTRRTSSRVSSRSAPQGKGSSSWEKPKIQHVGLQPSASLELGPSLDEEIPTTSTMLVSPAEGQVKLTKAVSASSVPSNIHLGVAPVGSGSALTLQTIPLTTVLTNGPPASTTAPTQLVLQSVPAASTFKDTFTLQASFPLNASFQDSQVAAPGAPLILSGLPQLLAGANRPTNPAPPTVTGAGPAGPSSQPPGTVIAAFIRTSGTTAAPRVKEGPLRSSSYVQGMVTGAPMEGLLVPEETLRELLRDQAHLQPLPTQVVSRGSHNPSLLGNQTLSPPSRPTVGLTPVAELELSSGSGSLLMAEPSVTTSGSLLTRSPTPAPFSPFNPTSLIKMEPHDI
sequence,measurement,setting,value
CTTAGG,binding signal,[1],"1.11 fold enrichment (6-mer frequency, TF over GST control)"
same,binding signal,[2],"1.15 fold enrichment (6-mer frequency, TF over GST control)"
same,binding signal,[3],"1.29 fold enrichment (6-mer frequency, TF over GST control)"
same,binding signal,[4],"1.3 fold enrichment (6-mer frequency, TF over GST control)"
same,binding signal,[5],"1.16 fold enrichment (6-mer frequency, TF over GST control)"
same,binding signal,[6],"1.04 fold enrichment (6-mer frequency, TF over GST control)"
same,binding signal,[7],"1.23 fold enrichment (6-mer frequency, TF over GST control)"
same,binding signal,[8],"1.49 fold enrichment (6-mer frequency, TF over GST control)"
same,binding signal,[9],"1.8 fold enrichment (6-mer frequency, TF over GST control)"
same,binding signal,[10],"1.19 fold enrichment (6-mer frequency, TF over GST control)"
same,binding signal,[11],"1.12 fold enrichment (6-mer frequency, TF over GST control)"
same,binding signal,[12],"1.01 fold enrichment (6-mer frequency, TF over GST control)"
same,binding signal,[13],"1.23 fold enrichment (6-mer frequency, TF over GST control)"
same,binding signal,[14],"1.06 fold enrichment (6-mer frequency, TF over GST control)"
same,binding signal,[15],"1.17 fold enrichment (6-mer frequency, TF over GST control)"
same,binding signal,[16],"1.11 fold enrichment (6-mer frequency, TF over GST control)"
same,binding signal,[17],"1.1 fold enrichment (6-mer frequency, TF over GST control)"
same,binding signal,[18],"1.15 fold enrichment (6-mer frequency, TF over GST control)"
